# Measurements from PubChem BioAssay AID463173 (ICCB-Longwood Screening Facility, Harvard Medical School, 2010).
# The campaign covered roughly 52,000 compounds. About 4,300 (8.3%) were called active. The sample holds actives, similar compounds and a random draw of the others, so the mix is not that of the screen. No stated cut-off is given here; in the data, active means survival mostly below about 52% (no sharp cut-off); inactive means mostly above about 56%.
# System: DeltatarO mutant
# Assay: growth inhibition of S. aureus wild type versus tarO mutant, primary screen, teichoic acid synthesis inhibitors, RN4220, OD600 (AID 463173)
# Conditions: OD600, 18 h, stronger effect = lower value, screened at 18.75 µg/mL (by protocol)
row,Compound,survival
1,Cc1ccccc1C(=O)Nc1nnc(S(=O)(=O)N2CCc3ccccc32)s1,95% (inactive)
2,COc1ccc(CNc2nc(-c3ccccc3)nn2C(=O)c2ccccc2OC)cc1,102% (inactive)
3,CCOC(=O)c1c(S(=O)(=O)NCC(=O)N2CCN(c3cc(C)ccc3C)CC2)c(C)n(C)c1C,71% (inactive)
4,CCS(=O)(=O)c1ncc(N(Cc2ccccc2)Cc2ccco2)c(C(=O)Nc2cccc(Cl)c2C)n1,60% (inactive)
5,COc1cc(Nc2ncc3c(n2)CCN(Cc2cc(F)cc(F)c2)C3)cc(OC)c1,67% (inactive)
6,Cc1ccc(Oc2nc3c(c(=O)n(Cc4ccccc4)c(=O)n3C)n2C)cc1C,44% (inactive)
7,Cc1ccccc1CN1c2ccccc2-c2nc(SCC(=O)Nc3cc(F)ccc3F)ncc2S1(=O)=O,89% (inactive)
8,Fc1ccc(C(Nc2ccccc2Cl)c2nnc(-c3ccccc3Cl)o2)cc1 (stereo not given),83% (inactive)
9,Cc1cccc(N2CCN(c3ncnc4onc(C)c34)CC2C)c1 (stereo not given),77% (inactive)
10,Cc1cccc(-n2nnc(-c3nc(-c4cccs4)no3)c2N)c1,87% (inactive)
11,O=C(Nc1c(C(=O)Nc2cccc(C(F)(F)F)c2)oc2ccccc12)c1cc(=O)c2ccccc2o1,78% (inactive)
12,CCOc1ccccc1NC(=O)C1CCN(S(=O)(=O)c2c(C)noc2/C=C/c2ccco2)CC1,72% (inactive)
13,COc1ccc(NC(=O)C(NC(=O)Cc2cccs2)c2ccc(OC)cc2)cc1 (stereo not given),137% (inactive)
14,CCn1cc(C(=O)NCCc2ccc(Cl)cc2)c(=O)c2cc(S(=O)(=O)N3CCc4ccccc4C3)ccc21,54% (active)
15,CCN(C(=O)CSc1nc2ccccc2nc1Cc1cccc(OC)c1)c1cccc(C)c1,0% (active)
16,CC(=O)c1ccc(NS(=O)(=O)c2ccc(Br)s2)cc1,47% (active)
17,CCN(Cc1ccccc1)C(=O)CN1C(=O)COc2ccc(S(=O)(=O)NC3CCCC3)cc21,78% (inactive)
18,CN(C)c1ccc(CNC(=O)CN2C(=O)CCn3nc(-c4cn(C)c5ccccc45)cc32)cc1,54% (inactive)
19,CC(=O)c1ccccc1OCC(O)Cn1c(CO)nc2ccccc21 (stereo not given),59% (inactive)
20,COc1ccc2c(c1)c1c(c(=O)n(-c3ccccc3)c(=O)n1CC(=O)NCc1ccc(C)cc1)n2C,83% (inactive)
21,COc1ccc(CSC(=N)N)cc1Cl,97% (inactive)
22,Cc1ccc(NC(=O)CSc2nnc3scc(-c4ccccc4)n23)cc1,15% (active)

row,Compound,survival
1,COc1ccc(Cn2c(CCC(=O)Nc3ccc(OC)c(Cl)c3)nc3cccnc32)cc1,113% (inactive)
2,COc1cccc(-c2nc(-c3ccc(-c4ccccc4)nc3OC)no2)c1,10% (active)
3,CCc1ccccc1NC(=O)Cn1nnc(C(=O)NCc2ccccc2Cl)c1N,20% (active)
4,Cn1cc(C(=O)O)c(=O)c2ccccc21,80% (inactive)
5,Cc1cc(C)cc(NC(=O)c2ccc3c(c2)nnn3C2CCCC2)c1,128% (inactive)
6,CNC(=O)Cn1nc(-c2ccc(Cl)cc2)c2ccccc2c1=O,52% (inactive)
7,CCc1nnc(SCc2cccc(Cl)c2)c2cc3sccc3n12,-2% (active)
8,CN(Cc1ccccc1)S(=O)(=O)c1ccc(F)c(C(=O)Nc2cccc(Cl)c2Cl)c1,134% (inactive)
9,Cc1cc(F)ccc1NC(=O)c1csc2c1CCC(C)C2 (stereo not given),89% (inactive)
10,O=C1COc2cc(S(=O)(=O)CCC(=O)N3CCN(c4cccc(Cl)c4)CC3)c(Cl)cc2N1,66% (inactive)
11,CCS(=O)(=O)N1CCc2cc(C(=O)Nc3cc(C(F)(F)F)ccc3Cl)ccc21,48% (inactive)
12,Cc1cccc(Cn2ccn(Cc3ccc(Cl)cc3)c(=O)c2=O)c1,121% (inactive)
13,O=C(CCSCc1ccccc1Cl)N1CCN(c2ccc(F)cc2)CC1,66% (inactive)
14,O=C(COc1ccccc1)Nc1nnc(S(=O)(=O)Nc2ccccc2)s1,79% (inactive)
15,O=C(CSc1nc(-c2ccccc2)[nH]c1-c1ccccc1)Nc1ccc2c(c1)OCO2,67% (inactive)
16,Cc1cccc2cc(CN(Cc3ccco3)C(=O)N3CCOCC3)c(Cl)nc12,85% (inactive)
17,CCCOc1ccc(C(=O)NCC(c2ccc(OC)cc2)N2CCCCC2)cc1 (stereo not given),84% (inactive)
18,O=C1OC(C(=O)Nc2ccc(Cl)c(C(F)(F)F)c2)Cc2ccccc21 (stereo not given),55% (inactive)
19,Cc1oc(CSCCSCc2cc(C(=O)O)c(C)o2)cc1C(=O)O,94% (inactive)
20,CCOC(=O)c1ccccc1NC(=O)c1cnc(N2CCOCC2)c2ccccc12,90% (inactive)
21,CCCCOc1ccc(C2c3c(-c4ccccc4O)n[nH]c3C(=O)N2Cc2ccncc2)cc1OC (stereo not given),61% (inactive)
22,Cc1cc(Nc2ccc(Br)cc2)nc(C)n1,51% (inactive)

row,Compound,survival
1,O=C(CSc1nnc(-c2cccc(Cl)c2)o1)N1CCc2ccccc21,85% (inactive)
2,Cc1cc(NC(=O)C(C)(C)Oc2ccc(Cl)cc2)cc(-c2nc3ncccc3o2)c1O,82% (inactive)
3,COc1ccccc1CNc1ccc(-c2nc(-c3ccncc3)no2)cc1[N+](=O)[O-],45% (active)
4,CCOC(=O)c1ccc(NC(=O)Nc2cc3c(cc2N2CCCCC2)n(CC)c(=O)n3CC)cc1,57% (active)
5,CC(O)Cc1nsc(NC(=O)c2cccs2)n1 (stereo not given),81% (inactive)
6,COc1ccccc1CNC(=O)C1CCN(S(=O)(=O)c2ccc3[nH]c(=O)ccc3c2)CC1,102% (inactive)
7,Cc1ccccc1C1C(C#N)=C(N)NC(S)=C1C#N (stereo not given),93% (inactive)
8,COc1ccc(Nc2cc(C(=O)NCCCN3CCN(c4ccccc4F)CC3)c3ccccc3n2)c(OC)c1,48% (active)
9,Cc1ccc(C)c(Cn2nc(-c3cc(C)ccc3C)ccc2=O)c1,44% (inactive)
10,COc1ccc(C)cc1NC(=O)N(C(C)C)C1CCN(C(C)=O)CC1,75% (inactive)
11,COc1ccc2c(Sc3ccc(Cl)cc3)c(C(=O)N3CCC(C)CC3)[nH]c2c1,64% (inactive)
12,CCc1ccccc1NC(=O)CN(c1ccccc1OC)S(=O)(=O)c1ccc(C)cc1,36% (active)
13,CCOc1ccc(C(=O)CSc2nc3c(c(=O)n(C)c(=O)n3C)n2C(C)C)cc1,77% (inactive)
14,O=C(Nc1ccc2c(c1)OCCO2)C1CCCN(S(=O)(=O)Cc2ccccc2)C1 (stereo not given),102% (inactive)
15,CCOC(=O)c1ccccc1NC(=O)Cn1c(=O)n(-c2ccc(CC)cc2)c(=O)c2c(C)c(C(=O)N(C)C)sc21,0% (active)
16,COc1ccc(CNC(=O)C(OC(=O)c2ccc(Cl)nc2)c2ccccn2)cc1 (stereo not given),104% (inactive)
17,CCOC(=O)c1c(NC(=O)c2noc3c2CC(C(C)(C)C)CC3)sc2c1CCCC2 (stereo not given),66% (inactive)
18,Cc1ccc(NC(=O)c2ccco2)nc1,108% (inactive)
19,Cc1nc(CC(=O)Nc2ccc(C)c(C)c2)cs1,40% (active)
20,CCN(CC)C(=O)c1cc(-c2ccccc2)on1,101% (inactive)
21,Cc1ccc(CNc2nc3ccccc3n3c(C)nnc23)cc1,88% (inactive)
